The source made the active and inactive calls. Rule for the calls: active = hit-call score of the fitted dose curve at least 0.9, where 1 is the maximum; inactive = score below 0.9.

Read-out in this assay: Thrombomodulin, THBD (gene 7056)
Put plainly: BSK_3C_Thrombomodulin: BioMAP Diversity Plus: 3C Assay for Thrombomodulin Biomarker Activity (AID 2283029). The settings on record: primary human endothelial cells (HUVEC); actives raise or lower the signal. The method, then: BSK_3C is a cell-based, multiplexed-readout assay that uses umbilical vein endothelium, a human vascular primary cell, with measurements taken at 24 hours after chemical dosing in a 96-well plate.BSK_3C_Thrombomodulin is an assay component measured in the BSK_3C assay. It measures Thrombomodulin antibody related to regulation of gene expression using ELISA technology.Data from the assay component BSK_3C_Thrombomodulin was analyzed into 1 assay endpoint. This assay endpoint, BSK_3C_Thrombomodulin, was analyzed with bidirectional fitting relative to DMSO as the negative control and baseline of activity. Using a type of binding reporter, gain or loss-of-signal activity can be used to understand changes in the signaling as they relate to the gene THBD. Furthermore, this assay endpoint can be referred to as a primary readout, because this assay has produced multiple assay endpoints where this one serves a signaling function. To generalize the intended target to other relatable targets, this assay endpoint is annotated to the gpcr intended target family, where the subfamily is rhodopsin-like receptor.
The levels of cell surface (or secreted, indicated by the prefix "s") biomarker endpoints were measured by ELISA. Overt cytotoxicity to cells in confluent adherent cultures (all systems other than the BT system) was assessed by measuring total protein levels using sulforhodamine B (SRB) staining in parallel cultures at the time of biomarker measurements, indicated as SRB endpoints. For proliferation assays for adherent cell types, individual cell types are cultured at sub-confluence and relative cell numbers quantified by SRB staining at time points optimized for each system (48 h: 3C and CASM3C systems; 72 h: BT and HDF3CGF systems; 96 h: SAg system). SRB was performed by staining cells with 0.1% SRB after fixation with 10% TCA and reading wells at 560 nm.Viability and proliferation of PBMC (T cells) was quantified by Alamar Blue reduction for the SAg and BT systems. For PBMC viability (referred to as PBMC Cytotoxicity within the assay endpoint names), cells were plated (75,000/well in a 96-well plate) and then chemical samples added for 1 h before addition of activators, SEB and TSST-1 (20 ng/mL final concentration each). Cells were incubated for 90 h. Then, Alamar Blue (20 uL/well) (Invitrogen, Cat DAL1100) was added for 6 h, and the plates were read with a fluorescence microplate reader at 546/580 nm (excitation/emission). For PBMC proliferation, cells were plated and activated as above but incubated for only 16 h prior to addition of Alamar Blue. Plates were read after 6 h.
For `O=P(OCCCl)(OCCCl)OCCCl`, the outcome was inactive.
On the same count and under the same terms, the entry for `[As]#[In]` is “inactive”.
In the case of `Oc1ccccc1Cl`, the outcome was inactive.
The AC50 is the concentration at which the activity in the assay is half-maximal. For the molecule `CCCCCCCCn1sccc1=O`, the AC50 is 5.76 µM (active).
On the same count and under the same terms, the figure for `CCC[CH2][Sn]([Cl])([CH2]CCC)[CH2]CCC` is 0.486 µM (active).
With `OCCOCCO`, the outcome was inactive.
Still for that read-out and setting: the entry for `CCNS(=O)(=O)C(F)(F)C(F)(F)C(F)(F)C(F)(F)C(F)(F)C(F)(F)C(F)(F)C(F)(F)F` is “inactive”; for `CC(C)(OOC(C)(C)c1ccccc1)c1ccccc1` it is “inactive”.
On to `CCCCCOC(=O)c1ccccc1C(=O)OCCCCC`, for which the result was inactive.
Same read-out and setting: then `CCCSC(=O)N(CCC)CCC`, with “inactive”; and `OCCCl`, with “inactive”.
The same measure, in the same setting: the entry for `Nc1ccc([N+](=O)[O-])cc1` is “inactive”.
Still for that read-out and setting: the entry for `C=CCc1ccc2c(c1)OCO2` is “inactive”; for `Nc1ccc(Oc2ccc(N)cc2)cc1` it is “inactive”.
`O=C(O)C1C2CCC(O2)C1C(=O)O` (stereo not given): the result was inactive.
On the same count and under the same terms, then `OCCCBr`, with “inactive”.
Same read-out and setting: the entry for `O=[N+]([O-])C(Br)(CO)CO` is “inactive”.
Still for that read-out and setting: the entry for `Cc1ccc([N+](=O)[O-])cc1` is “inactive”.
Turning to `Clc1ccc(C(c2ccc(Cl)cc2)C(Cl)Cl)cc1`, the outcome was inactive.
For the molecule `Nc1ccc(Cl)cc1N`, the half-maximal activity concentration (AC50) is 0.785 µM (active).
As for `Cc1cccc(N)c1N`, the outcome was inactive.
Same read-out and setting: the entry for `O=C(Nc1ccccc1)c1ccccc1I` is “inactive”.
On the same count and under the same terms, the entry for `CC(C)(C)OOC(C)(C)CCC(C)(C)OOC(C)(C)C` is “inactive”; for `c1ccc2c(c1)oc1ccccc12` it is “inactive”; for `C1=Cc2cccc3cccc1c23` it is “inactive”.
Same read-out and setting: the entry for `CCCCCCCCCCCCCN1CC(C)OC(C)C1` (stereo not given) is “inactive”; for `CCOc1cccc(C2(N3CCN(c4ccccc4)CC3)CCC(C)CC2)c1` (stereo not given) it is “inactive”; for `CCC12COCN1COC2` it is “inactive”.
In the case of `Nc1ccc(N=Nc2ccccc2)cc1`, the outcome was inactive.
The same measure, in the same setting: the entry for `Cn1cc(-c2ccccc2)c(=O)c(-c2cccc(C(F)(F)F)c2)c1` is “inactive”; for `CC(C)N(Cc1ccccc1)C(=O)C(C)(C)C` it is “inactive”.
On the same count and under the same terms, then `N#CC(Br)Br`, with “inactive”; and `COP(=S)(OC)SCN1C(=O)c2ccccc2C1=O`, with “inactive”.
Same read-out and setting: then `O=C1CCCO1`, with “inactive”.
Consider `CN(C)c1ccc(C(=O)c2ccc(N(C)C)cc2)cc1`, for which the result was inactive.
Same read-out and setting: then `Oc1ccc2ccc3cccc4ccc1c2c34`, with “inactive”; and `Nc1ccc(Cc2ccc(N)cc2)cc1`, with “inactive”.
Same read-out and setting: then `Cc1ccc(N=C=O)cc1N=C=O`, with “inactive”.
Still for that read-out and setting: the entry for `CNC(=O)Oc1cccc2c1OC(C)(C)C2` is “inactive”.
As for `O=Cc1ccco1`, the result was inactive.

Source of the values: PubChem BioAssay (EPA / NIEHS).
